Values joined by “and” are separate entries in the source; they are usually repeats but may differ in a detail not shown here. Equal values may be shown once. Read-outs that look alike come from different tables or passages of the source.
What was measured:
[1] = test system: CSNK1A1; conditions: concentration: 1 μM, replicates: in singlicate; n = 1
[2] = test system: CSNK1D; conditions: n = 1
[3] = test system: CSNK1E; conditions: n = 1
[4] = test system: CSNK1G1; conditions: n = 1
[5] = test system: CSNK1G2; conditions: concentration: 1 μM, replicates: in singlicate; n = 1
[6] = test system: CSNK1G3; conditions: n = 1
[7] = test system: CSNK2A1; conditions: n = 1
[8] = test system: CSNK2A2; conditions: n = 1
[9] = test system: T1, CTK; conditions: concentration: 1 μM, replicates: in singlicate; n = 1
T1 construct: gene MATK

[10] = test system: DAPK1; conditions: n = 1
[11] = concentration: 1 μM, replicates: in singlicate
[12] = concentration: 1 μM,replicates: in singlicate, 1 µM
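Note: KINOMEscan kinase panel screen.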

Structure (SMILES)	%Inh [1]	%Inh [2, 11]	%Inh [3, 11]	%Inh [4, 11]	%Inh [5]	%Inh [6, 11]	%Inh [7, 11]	%Inh [8, 11]	%Inh [9]	%Inh [10, 11]	%Inh [2, 12]	%Inh [3, 12]	%Inh [4, 12]	%Inh [6, 12]	%Inh [7, 12]	%Inh [8, 12]	%Inh [10, 12]
Cn1cncc1-c1ccc2ncnc(Nc3ccc(OCc4ccccc4)cc3)c2c1 [GW320571]	0%	20%	99.4%	0%	15%	19%	26%	15%	0%	0%	–	–	–	–	–	–	–
CCCc1ccc(S(=O)(=O)NC2CCN(c3ccnc(Nc4ccc(F)cc4)n3)C2)cc1 (stereo not shown) [GSK1379715]	0%	0%	25%	2%	0%	2%	0%	0%	0%	0%	–	–	–	–	–	–	–
COC(=O)c1c(-c2ccccc2)c2cc(OC)ccc2c(=O)n1Cc1ccccc1	9%	0%	0%	8%	0%	0%	0%	27%	26%	37%	–	–	–	–	–	–	–
Cn1ccc2ncnc(Oc3ccc(Nc4nc5ccccc5[nH]4)cc3)c21	0%	0%	0%	0%	0%	0%	0%	0%	0%	0%	–	–	–	–	–	–	–
COc1ccc(Nc2nccc(NCCNC(=O)Nc3ccccc3F)n2)cc1 [GSK1379901]	0%	7%	99.4%	7%	0%	25%	0%	2%	0%	0%	–	–	–	–	–	–	–
Cc1csc(-c2nc(Nc3ccncc3)c3ccccc3n2)n1 [GW869640]	28%	46%	41%	0%	9%	0%	28%	26%	36%	22%	–	–	–	–	–	–	–
Cc1ccc(-c2cc(-c3c[nH]nc3-c3ccccn3)ccn2)cc1 [GW684088]	21%	26%	18%	10%	22%	24%	0%	0%	0%	11%	–	–	–	–	–	–	–
Cc1nnc(-c2ccc3occ(-c4ccc(S(C)=O)cc4)c3c2)[nH]1 (stereo not shown)	0%	0%	0%	8%	4%	0%	63%	72%	21%	10%	–	–	–	–	–	–	–
CC1=C(C(=O)Nc2cc3cn[nH]c3cc2F)C(c2ccc(C(F)(F)F)cc2)CC(=O)N1 (stereo not shown) [GSK429286]	0%	10%	25%	7%	0%	12%	18%	0%	0%	9%	–	–	–	–	–	–	–
NC(=O)c1nnc2ccccc2c1N	66%	49%	37%	9%	0%	43%	11%	24%	0%	2%	–	–	–	–	–	–	–
Fc1cccc(COc2nnc(-c3ccc4c(c3)CCO4)o2)c1	0%	0%	0%	10%	4%	0%	42%	60%	0%	24%	–	–	–	–	–	–	–
Cc1ccc(NC(=O)Nc2cccc(Cl)c2)cc1-c1ccc(C(=O)Nc2ccncc2)cc1 [GSK1398468]	0%	57%	19%	2%	0%	25%	0%	0%	0%	3%	–	–	–	–	–	–	–
CSc1nn2c(=O)cc(N3CCOCC3)nc2n1Cc1cccc(C(F)(F)F)c1C [GSK2363608]	0%	–	–	–	0%	–	–	–	0%	–	27% and 8%	25% and 19%	100% and 4%	41% and 20%	7% and 0%	7% and 0%	3% and 0%
Cl.NC(=O)c1cccc(Nc2nccc(Nc3ccc(Oc4cccc(Cl)c4)c(Cl)c3)n2)c1 [GW659008]	1%	5%	8%	0%	0%	17%	15%	19%	2%	0%	–	–	–	–	–	–	–
CS(=O)(=O)c1ccc(-c2nc3n(c2-c2ccncc2)CCC3)cc1 [SKF-105942]	0%	6%	22%	4%	0%	2%	0%	9%	0%	0%	–	–	–	–	–	–	–
CC(C)(C)c1ccc(C(=O)Nc2cn3cc(Cl)ccc3n2)cc1	19%	67%	59%	0%	16%	0%	0%	0%	0%	20%	–	–	–	–	–	–	–
